Screening results: PubChem BioAssay, Bradner/Qi Labs at DFCI
This excerpt belongs to a sample that is enriched for hits.
CBX7 AlphaScr – blocks human CBX7 binding to H3K27me3 peptide | O95931 | AlphaScreen His6-CBX7 / biotin-H3K27me3 peptide binding; hits give low values | normalised signal (fraction of DMSO) (concentration not given with the values) | 66,000 compounds, 1.1% hits; in the data active = normalised signal below about 0.5
Target sequence (O95931 whole entry, looked up): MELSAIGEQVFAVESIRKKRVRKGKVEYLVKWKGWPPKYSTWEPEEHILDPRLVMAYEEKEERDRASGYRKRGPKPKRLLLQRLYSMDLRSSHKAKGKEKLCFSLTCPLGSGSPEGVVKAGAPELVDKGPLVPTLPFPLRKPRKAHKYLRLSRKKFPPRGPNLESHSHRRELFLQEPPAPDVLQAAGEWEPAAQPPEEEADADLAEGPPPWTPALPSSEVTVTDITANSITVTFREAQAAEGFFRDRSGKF
* marks the source's active call; other numbers are inactive results; ! = not active in a repeat.

COc1ccc(NCC(O)Cn2c(C)c(C)c3ccccc32)c(OC)c1 (stereo not given) was read as CBX7 AlphaScr 0.55.
`CC1CCCCN1S(=O)(=O)c1ccc(C(=O)Nc2nc(-c3ccccn3)cs2)cc1` (stereo not given) gave CBX7 AlphaScr 0.19*.
Screening Cc1nc2sccn2c1-c1csc(Nc2ccc(Cl)cc2)n1 returned CBX7 AlphaScr 0.75.
Screening Cc1ccc(Nc2c(-c3cccc(Br)c3)nc3ccc(C)cn23)cc1 returned CBX7 AlphaScr 1.
O=C(NCc1ccccc1Br)C1CCN(C(=O)c2sccc2-n2cccc2)CC1 was read as CBX7 AlphaScr 0.99.
CCOc1ccccc1CN(CCc1ccc2c(c1)OCO2)Cc1ccccn1 was read as CBX7 AlphaScr 0.069*.
CCN(CCCNC(=O)c1cc(-c2ccncc2)nc2ccccc12)c1ccccc1 was read as CBX7 AlphaScr 0.31*.
COc1ccc(OC)c(-c2cc(C(=O)NCC(C)C)no2)c1 was read as CBX7 AlphaScr 1.
Screening O=C(c1cc2ccccc2cc1OCC(O)CN1C(=O)c2ccccc2C1=O)N1CCCCC1 (stereo not given) returned CBX7 AlphaScr 0.92.
`N#Cc1nc(COc2ccc(Br)cc2)oc1N1CCCCCC1` gave CBX7 AlphaScr 0.42*.
For O=C(NC1CCCCC1)C1c2cccn2CC(=O)N1CCCN1CCCC1=O (stereo not given) the results were CBX7 AlphaScr 1.1.
Screening COc1ccc(-c2nc(-c3ccccc3)c(-c3ccccc3)[nH]2)cc1O returned CBX7 AlphaScr 0.92.
`Cc1cccc(-n2c(Cc3cc(=O)[nH]c(=O)[nH]3)nnc2SCC(=O)N2CCC(C)CC2)c1` gave CBX7 AlphaScr 1.2.
COc1ccc(CNc2nc(SCC(=O)Nc3cc(C)[nH]n3)nc3ccccc23)cc1 was read as CBX7 AlphaScr 0.37*.
CCC(C)NC(=O)CN1C(=O)CSc2ccc(S(=O)(=O)N3CCOCC3)cc21 (stereo not given) was read as CBX7 AlphaScr 1.
CC1CCN(S(=O)(=O)c2ccc3c(c2)CCN3C(=O)C2CCC2)CC1 was read as CBX7 AlphaScr 1.
For COc1ccc(NC(=O)C2CCCN(S(=O)(=O)c3cccc4cccnc34)C2)cc1Cl (stereo not given) the results were CBX7 AlphaScr 1.
COc1ccccc1C(=O)NCCc1nc2ccccc2n1C was read as CBX7 AlphaScr 1.1.
Screening COC(=O)c1ccc(C2C(Oc3ccccc3)C(=O)N2CCc2ccc(OC)c(OC)c2)cc1 (stereo not given) returned CBX7 AlphaScr 1.
Screening CNC(=O)c1cc(Sc2nnc(C)s2)nc2ccccc12 returned CBX7 AlphaScr 1.
`Cc1ccc(C)c(-c2csc(Nc3ccc(Cl)cc3)n2)c1` gave CBX7 AlphaScr 0.99.
`CC(C)Cc1ccc(-c2csc(Nc3ccc(Oc4ccccc4)cc3)n2)cc1` gave CBX7 AlphaScr 0.49*.
For CCCn1cnc2cc(NCc3cccc(OC)c3)ccc21 the results were CBX7 AlphaScr 0.56.
`Cc1nc2c(C(=O)NC3CCCCC3)cnn2c(C)c1Cc1ccccc1` gave CBX7 AlphaScr 0.93.
Screening Cc1ccc(OCCN2CCN(c3ncnc4scc(-c5ccccc5)c34)CC2)cc1 returned CBX7 AlphaScr 0.92.
Screening COc1ccc(CNC(=O)CS(=O)(=O)Cc2nc(-c3cccc(Cl)c3)oc2C)cc1 returned CBX7 AlphaScr 1.
Screening CCOC(=O)N1CCC(Nc2c(NCC3CCCO3)c(=O)c2=O)CC1 (stereo not given) returned CBX7 AlphaScr 1.1.
Cc1ccc(NC(=O)CC2Nc3ccccc3NC2=O)cc1C (stereo not given) was read as CBX7 AlphaScr 0.96.
For Oc1ccc(-c2nc(-c3ccccc3)c(-c3ccccc3)[nH]2)cc1 the results were CBX7 AlphaScr 0.42*!.
For CCCCCC(=O)Nc1cccc(-c2nc3ccccc3o2)c1C the results were CBX7 AlphaScr 1.
Screening Cc1ccc(N2C(=O)c3ccccc3C2Nc2ccc(Cl)cc2Cl)nc1 (stereo not given) returned CBX7 AlphaScr 0.87.
For COc1ccc2c(c1)nc(C)n2Cc1ccccc1 the results were CBX7 AlphaScr 0.97.
For CSc1ccc(/C=C/c2nc3ccccc3n2S(=O)(=O)c2ccccc2)cc1 the results were CBX7 AlphaScr 1.4.
For COc1cc(Nc2nc(-c3ccc(CC(C)C)cc3)cs2)c(OC)cc1Cl the results were CBX7 AlphaScr 0.48*.
Screening CCc1cc(C(=O)Cc2ccc3ccccc3n2)c(O)cc1OC returned CBX7 AlphaScr 0.34*.
For COc1ccc(-c2nnc(NC(=O)c3ccc(Cl)cc3)o2)cc1 the results were CBX7 AlphaScr 0.55.
COc1ccc(OC)c(-c2nc3ccccc3nc2-c2ccccc2)c1 was read as CBX7 AlphaScr 1.2.
For c1ccn2c(Nc3ccc4c(c3)OCCO4)c(-c3ccc(N4CCOCC4)cc3)nc2c1 the results were CBX7 AlphaScr 1.
For Cc1ccc(C)c(NC(=O)c2sc3ncn(C)c(=O)c3c2C)c1 the results were CBX7 AlphaScr 1.1.
Screening COc1cc2c(C(=O)N3CCCCCC3)cn(C)c(=O)c2cc1OC returned CBX7 AlphaScr 1.1.
CN(C)c1ccc(Nc2nc(-c3cccnc3)nc3ccccc23)cc1 was read as CBX7 AlphaScr 0.67.
Screening Cc1nnc(NC(=O)CSc2nnc(CNC(=O)COc3ccc(Cl)cc3)o2)s1 returned CBX7 AlphaScr 0.85.
For C=CCc1c(C)nc(-c2ccccc2)[nH]c1=O the results were CBX7 AlphaScr 1.1.
For CCC(C)NC(=O)CC1Oc2ccc(Cl)cc2NC1=O (stereo not given) the results were CBX7 AlphaScr 1.
O=C(Nc1ccccc1C(=O)Nc1ccccn1)c1ccccc1 was read as CBX7 AlphaScr 1.
Cc1c(C)n(CC(O)CNC2CCCCC2)c2ccccc12 (stereo not given) was read as CBX7 AlphaScr 0.98.
`CCCCCOc1ccc(CO[C@@H]2[C@H]3OC(C)(C)O[C@H]3O[C@@H]2C(O)CO)cc1` (stereo not given in full) gave CBX7 AlphaScr 0.98.
`COc1ccc(-c2csc(Nc3cccc(C(C)=O)c3)n2)cc1OC` gave CBX7 AlphaScr 0.79.
COc1cccc(Nc2nc(-c3ccc(-c4ccccc4)cc3)cs2)c1 was read as CBX7 AlphaScr 0.63.
Screening Cc1onc(-c2ccccc2)c1C(=O)Nc1nnc(C(C)(C)C)s1 returned CBX7 AlphaScr 1.
Screening Cc1cccc(-c2noc(Cc3ccc(Cl)cc3)n2)c1 returned CBX7 AlphaScr 1.4.
Screening CC1CC(C)CN(C(=O)CC2Oc3ccccc3NC2=O)C1 (stereo not given) returned CBX7 AlphaScr 0.99.
For O=C(CN1CCCCCC1)Nc1c2c(nc3c1CCC3)CCCC2 the results were CBX7 AlphaScr 0.074*.
COc1ccccc1Nc1ncc(C(=O)N(C)c2ccc(Cl)cc2)c2ccccc12 was read as CBX7 AlphaScr 1.3.
For c1ccc(C(Cc2nc(-c3ccncc3)no2)c2ccccc2)cc1 the results were CBX7 AlphaScr 1.
Cn1c(NC(=O)Nc2ccccc2Br)cc2sccc21 was read as CBX7 AlphaScr 0.92.
`Fc1ccc(Nc2c(-c3ccccn3)nc3ccccn23)cc1` gave CBX7 AlphaScr 0.059*.
For CCc1nnc(NC(=O)CSc2ncn[nH]2)s1 the results were CBX7 AlphaScr 1.
`O=C(Nc1cccc(Cl)c1)C1CCN(S(=O)(=O)c2cccs2)CC1` gave CBX7 AlphaScr 1.
C=CCNC(=O)c1cc2c(n(-c3ccc(OC)cc3)c1=O)CC(C)(C)CC2=O was read as CBX7 AlphaScr 1.1.
CCn1cnc2cc(NCc3ccccc3OC)ccc21 was read as CBX7 AlphaScr 0.96.
